Tgondii IFNg: inhibitors of Toxoplasma gondii growth with IFN-gamma; Toxoplasma gondii growth in IFN-gamma-treated host cells; hits give low values; activity change, negative = inhibition, % (test concentration not listed); actives 3.8% (n = 69,000); in the data active = activity change below about -70%, passing the limit was not always enough;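 also: host cells are HeLa cells infected with Toxoplasma gondii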
Starred values were filed as active, the others as inactive; i = inactive. The full list was thinned out, with hits kept by preference.

SMILES	Tgondii IFNg
O=C(NCc1csc(N2CCOCC2)n1)c1cccc2ccnn12	32.8
Cc1cccc(CN2CC3(CCC2=O)CCN(C(=O)C2CC2)CC3)n1	0.3
CC(C)Oc1ccc(C(=O)N[C@H](CNC(=O)CN(C)C)Cc2ccc(-c3cn4cccc([C@H](C)O)c4n3)cc2)cc1Cl	-79.6*
O=c1ccc2cc(S(=O)(=O)NCCN3CCN(c4ccccc4F)CC3)ccc2[nH]1	-18.5
O=C(O)C1Cc2nc[nH]c2CN1C(=O)CCSCc1ccc(F)cc1 (stereo not drawn)	1.6
Cc1cccc(-n2c(SCC(N)=O)nnc2-c2cccs2)c1C	-2.5
NC(=O)c1csc(-c2cccc3ccnn23)n1	-97.6*
COC(=O)c1ccc(NC(=O)Nc2ccc(-c3nc(-c4ccc(C)cc4C)co3)cc2)cc1	-16.0
Cc1cc(C(=O)N2CCC3(CC2)CC(=O)Nc2ccccc23)n[nH]1	264.4
Cc1ccc(CNC(=O)Cn2ncc3c(N4CCC(C)CC4)ncnc32)cc1	-94.2*
CS(=O)(=O)N1CCC2(CCOCC2COc2cccnc2)CC1 (stereo not drawn)	-7.4
CCCn1ccnc1CN1CCN(S(=O)(=O)c2ccccc2)CC1	-3.7
COc1ccc(NC(=O)C(=O)NCCc2csc(-c3cccc(F)c3)n2)cc1OC	30.7
Cc1ncc(CN2CC(CN3CCOCC3)c3ccccc32)cn1 (stereo not drawn)	29.4
CCOC(=O)c1c(NC(=O)c2ccccc2)sc(C(=O)Nc2ccccc2)c1C	2.9
Cc1oc(-c2ccc(NC(=O)c3ccccc3Cl)cc2)nc1Cn1cccn1	-100.0*
CN1CCN(C2=Nc3ccccc3Sc3ccc(Cl)cc32)CC1	9.0
Cc1nc2ccc(NC(=O)CCCn3cncn3)cc2[nH]1	21.6
COc1ccc(-c2nc3c(s2)CN(S(=O)(=O)c2cc(C)cc(C)c2)CC3)cc1OC	-124.8*
Cc1ccc(C2(O)CCN(C(=O)C(C)(C)NC(=O)c3cccs3)CC2)nc1	-1.3
O=C(CCCc1ccc(-c2ccccc2F)cc1)Nc1ccc(O)cc1	-80.3*
N#Cc1c(Cl)cccc1Oc1ccc(-c2ccn[nH]2)cc1	-2.4
O=C(c1cnc2ccccc2c1)N1CCC2(CC(=O)N(c3ccc(F)cc3)C2)C1 (stereo not drawn)	-30.6
CC(=O)Nc1cccc(C(=O)N(Cc2ccsc2)CC2CCCO2)c1 (stereo not drawn)	149.7
COc1ncc(-c2ccc3nccc(-c4ccnnc4)c3c2)cc1NS(=O)(=O)c1ccc(F)cc1F	-77.6*
SMILES	Tgondii IFNg
Cc1ccc(C)c(-c2[nH]ncc2CN2CCN(CC(C)C)C(CCO)C2)c1 (stereo not drawn)	-46.2
Cc1ccc(-c2nc3c(s2)CN(S(=O)(=O)c2ccccc2C)CC3)cc1	-89.7*
CS(=O)(=O)N1CCC2(CC1)CC(NCc1cccs1)c1ccccc12 (stereo not drawn)	-94.0*
NC(=O)c1cccc(CC2CCN(C(=O)CCN3CCCCCC3=O)C2)c1 (stereo not drawn)	-65.5
COc1cc(C(=O)NCCCn2ccnc2C)nc(OC)n1	-11.3
CCOc1cc(-c2nccn2Cc2cc(-c3cccnc3)no2)ccc1O	0.8
CC1CCN(S(=O)(=O)c2ccc3c(c2)CCC(=O)N3CC(=O)Nc2ccccn2)CC1	10.4
Cc1cccc(-c2nnc(-c3nc(N4CCOCC4)c4ccccc4n3)o2)c1	i
Cc1c(C)n(C2CCCC2)c2ncnc(OC3CCN(C(=O)Cc4ccsc4)CC3)c12	-80.4*
CCCCCCCCCCC[C@@H](C[C@@H]1OC(=O)[C@H]1CCCCCC)OC(=O)[C@H](CC(C)C)NC=O	-82.3*
O=C1OCC2(CCN(C(=O)c3ccc(-c4ccccc4Cl)o3)CC2)O1	62.9
O=S(=O)(c1ccccc1F)N1CCC2(CC1)Nc1ccc(Cl)cc1-n1cccc12	-22.9
Cc1cnc(CNC(=O)CCCn2cnc3ccccc3c2=O)cn1	-5.6
O=C(CSC(=O)c1ccco1)Nc1cc(C(F)(F)F)cc(C(F)(F)F)c1	-43.0
Cn1c(=O)c2c(ncn2Cc2ccccc2Cl)n(C)c1=O	-1.2
Nc1nccc2c1ncn2[C@@H]1C=C(CO)[C@@H](O)[C@H]1O	-77.9*
CN(C)S(=O)(=O)c1ccc2c(c1)cc(C(=O)NCc1cccs1)n2Cc1ccncc1	48.9
S=C(Nc1ccc(Oc2ccc(Cl)cc2)cc1)Nc1cccc(Cl)c1Cl	-31.6
CCn1c(CN2C[C@@H]3CC[C@@](O)(c4cnc(OC)nc4OC)[C@@H]3C2)nc2ccccc21	-85.1*
CCCCCC(=O)Nc1ccc2c(c1)Cc1ccccc1-2	70.6
CC(C)NC(=O)CC1CC2(CCN(C(=O)CC3CC3)CC2)Oc2ccccc21 (stereo not drawn)	-23.1
CCN1c2cc(F)ccc2C(=O)NC12CCN(C(=O)c1ccccc1C)CC2	149.9
Cc1cccc(S(=O)(=O)N2C[C@@H]3COC[C@@]3(CN(C)C)C2)c1	-0.8
CC1=C(C(=O)NCCCN2CCCC2)C2(CCN(S(C)(=O)=O)CC2)OC1=O	15.7
Cc1nc(OCC(=O)Nc2ccccc2F)c2ccccc2n1	7.3
SMILES	Tgondii IFNg
COc1cccc(CNC(=O)c2c(O)c3cccnc3n(-c3cccc(F)c3)c2=O)c1	-98.4*
O=S(=O)(c1ccccc1)n1nnc2ccccc21	-0.5
CC(=O)c1cc(C(=O)NCCc2nc(-c3cccnc3)n[nH]2)cs1	-36.3
CCOc1ccccc1-c1nc(CN(c2ccc(OC)cc2)S(=O)(=O)c2cccs2)c(C)o1	-39.1
COc1ccc(NC(=O)c2ccc(-n3c(C)ccc3C)cc2)c(OC)c1	13.8
CCOc1ccc(CNC(=O)c2nc(Nc3ccccc3)c3ccccc3n2)cc1	-51.6
CC(C)CC(NC(=O)OCC1c2ccccc2-c2ccccc21)C(=O)O (stereo not drawn)	-0.1
COc1ccc(-c2cc(-c3ccc4ccccc4c3)n(C)c2-c2ccc(F)cc2)cc1	-93.6*
Cc1nc2nnc3ccc(C(=O)Nc4cccnc4)cc3c2n1C1CCCC1	-11.5
C=CCn1c2c(ccc1=O)CCN(C(=O)N1CCOCC1)CC2	32.9
COc1ccccc1-c1nc(CSc2nc3c(=O)[nH]cnc3n2C)c(C)o1	11.9
O=S(=O)(CCc1ccccc1)NCCc1csc(-c2ccc(F)cc2)n1	32.7
Cc1nc(-c2cccc(F)c2)sc1CCNC(=O)c1cccc(F)c1	12.0
CCc1ccc(S(=O)(=O)N2CCC3(CCC(C(=O)N4CCCC4)O3)CC2)cc1 (stereo not drawn)	-38.2
COCCN(C)C(=O)c1ccc2nnc(C3CN(S(C)(=O)=O)CCN3C)n2c1 (stereo not drawn)	-44.5
COc1ccccc1OCC(=O)NCCc1sc(-c2ccc(Cl)cc2)nc1C	72.4
COc1cccc(OC)c1C(=O)N1CCN(C(=O)c2ccc(-n3cnnc3)cc2)CC1	8.4
CCOc1ccc(-c2nc(Cn3nnc(C(=O)Nc4ccc(C)c(F)c4)c3C)c(C)o2)cc1	70.9
CC(NC(=O)CN1CCc2ccccc2C1)c1cn2ccsc2n1 (stereo not drawn)	4.8
COc1cc2nccc(Oc3ccc(NC(=O)Nc4cc(C)on4)c(Cl)c3)c2cc1OC	-81.3*
CN1CCC(Cc2noc(-c3cccc(-n4cccn4)c3)n2)CC1	-4.8
N#CC1(c2ccc(NC(=O)c3cccnc3NCc3ccncc3)cc2)CCCC1	-71.8*
CN(C)S(=O)(=O)N1CCC2(CC1)OC(C(=O)N1CCCC1)Cn1ccnc12 (stereo not drawn)	-1.6
O=C1CCC2(CCCO2)CCN1Cc1cnn(-c2ccccc2F)c1 (stereo not drawn)	32.3

Assay outcomes (PubChem BioAssay)
